Assay results: ChEMBL document CHEMBL4513216, “Probing the Open Global Health Chemical Diversity Library for Multistage-Active Starting Points for Next-Generation Antimalarials” (ACS Infect Dis, 2020)
The campaign covered roughly 65,000 compounds. About 2,100 (3.2%) showed an effect of 50% or more. The median lay at about -52%. For the sample, strong results were picked, then their nearest neighbours and some compounds at random.

Test system: Plasmodium falciparum
Experiment: Screen against P. falciparum Asexual Blood Stage (ABS), at 5uM
Assay type: functional, Dd2
Conditions: tested at 5 uM

In order of rising INHIBITION:
1. CC(O)CNCc1ccc(OCc2ccc3c(c2)OCCO3)cc1 (stereo not given)  -169%
2. Cn1ccc2c(cnc3nc(-c4ccncc4)nn32)c1=O  -169%
3. COc1ccc(C(=O)CCC(=O)NCc2c(C)noc2C)cc1F  -164%
4. Cc1ccc(N2CCc3ncnc(C4CC4)c3CC2)nn1  -150%
5. Cc1ccc(C(=O)NCCCNS(C)(=O)=O)cc1-n1cccc1  -137%
6. COCCN1C[C@@H]2CN(C(=O)[C@H]3CCCO3)C[C@@H]2C1=O  -135%
7. CC(c1cccs1)N(C)Cc1cnc(-c2ccccn2)nc1 (stereo not given)  -132%
8. Cc1sc2c(C3CCNCC3)nc(Nc3cccc(F)c3)n2c1C  -126%
9. CCN(C(=O)CN1CCCN(c2nc(C)ns2)CC1)C1CC1  -126%
10. COc1ccc(-n2ncc3c2NC(=O)CSC3CC(C)C)cc1 (stereo not given)  -124%
11. Cc1ccc(NC2CCN(C(=O)c3ccc(F)cc3Cl)CC2)nn1  -116%
12. O=C(c1ccc(F)cc1)N1CC[C@H]2[C@H]1CCN2CC1CCOCC1  -112%
13. CC(C)CC(=O)NCC1CCC(C(c2ccccn2)N(C)C)CC1 (stereo not given)  -110%
14. CC(C)c1ccc(-n2nnc(C(=O)O)c2-c2ccccn2)cc1  -101%
15. CCn1ccnc1CN1CCN(CC(=O)NC(=O)NC2CC2)CC1  -97.3%
16. CN1CC(=O)N(c2ccccc2)Cc2c(NC3CC3)ncnc21  -97.2%
17. COc1ccc(CN2CCC(C(N)=O)C2)c(Br)c1OC (stereo not given)  -93.4%
18. CN1CCCN(C(=O)NCc2ccccc2Cn2cncn2)CC1  -93.1%
19. N#Cc1cccnc1OC1CCN(S(=O)(=O)c2ccc(Br)cc2)CC1  -92.6%
20. CC(C)(C)c1nc(CN(CCC2CCCCC2)CC(N)=O)no1  -85.5%
21. CC(=O)N1CCO[C@@H]2CN(S(=O)(=O)c3ccc(F)cc3)CC[C@@H]2C1  -83.8%
22. CCn1ccnc1CN1CCN(C(C)C(=O)NC2CCCCC2)CC1 (stereo not given)  -83.4%
23. CN1CCO[C@H]2CN(S(=O)(=O)c3ccc(C#N)cc3)C[C@H]21  -81.8%
24. CCn1ccnc1CN1CCN(C(C)C(=O)N2CCCC2)CC1 (stereo not given)  -81.3%
25. CCNC(=O)NC(=O)C(C)N(C)CCOc1ccccc1C (stereo not given)  -80.5%
26. N#Cc1cccnc1N1CCC(Nc2ccccc2)C1 (stereo not given)  -76.7%
27. Cc1cc2n(n1)CCN(c1nc(N)nc3c1CCNCC3)C2  -75.3%
28. O=C(c1ccccn1)N1CCC2(COc3ncccc3S(=O)(=O)N2)C1 (stereo not given)  -69.3%
29. CC(=O)N1CCO[C@@H]2CN(S(=O)(=O)c3ccccc3F)C[C@@H]2C1  -67.6%
30. Cc1cccc(N2CCN(C(=O)Nc3cnn(CC(N)=O)c3)CC2)c1  -67.3%
31. CCc1nc(C2CCCN2Cc2cc(C)nc3ccccc23)no1 (stereo not given)  -64.8%
32. O=C(CC1CC1)N1C[C@H]2CN(CC3CC3)C(=O)[C@H]2C1  -64.7%
33. O=C1C(N2CCOCC2)CCCN1Cc1cccc(C(F)(F)F)c1 (stereo not given)  -61.2%
34. CSc1ncccc1C(=O)N1CCCC1c1ccc(C(=O)N(C)C)s1 (stereo not given)  -53.6%
35. O=C(CC1CC1)NCc1cn2c(n1)CN(Cc1cccc(F)c1)CC2  -52%
36. Cc1cc(-c2cnc(NC3CCCCC3)nc2-c2ccco2)on1  -49.1%
37. CN(CC(=O)NCc1cccnc1N1CCCCC1)C(=O)c1cccs1  -48.6%
38. CO[C@H]1CN(C(=O)OC(C)(C)C)CC1NCc1ccco1 (stereo not given in full)  -47.8%
39. C[C@@H](O)[C@H](NC(=O)c1csc2nc(-c3ccccc3F)cn12)C(N)=O  -41.1%
40. O=C1NCC2(CCCN(Cc3ccc(F)cc3)C2)Oc2ccccc21 (stereo not given)  -41%
41. NC(=O)Cn1cc(NC(=O)N2CCN(c3ccc(F)cc3)CC2)cn1  -40.9%
42. COc1ccccc1CN1CC(OC)CN(C(=O)OCC(C)C)CC1=O (stereo not given)  -40.4%
43. NCCc1nc(N[C@@H](CO)c2ccccc2)c2ccccc2n1  -39.4%
44. Cc1ccc(CNCC2Cn3nnc(-c4cnn(C)c4)c3CO2)o1 (stereo not given)  -32.4%
45. COCc1nn(C(C)C)c2c1CCN(Cc1ccc(C)o1)C2  -31%
46. O=C1CO[C@@H]2CN(S(=O)(=O)c3ccccc3F)C[C@H]2N1  -30.8%
47. COc1ccc2[nH]cc(CCNC(=O)C3CCCN(C(C)=O)C3)c2c1 (stereo not given)  -30%
48. CCn1ccnc1CN1CCN(CC(=O)NC2CCOCC2)CC1  -29%
49. CN(CCNC(=O)Nc1ccn(C)n1)Cc1ccc(F)cc1  -27.6%
50. CN1CCO[C@@H]2CN(S(=O)(=O)c3cccs3)CC[C@@H]2C1  -22.2%
51. COc1nn(C)c2c1CCCN(C(=O)c1cccs1)C2  -22.1%
52. CCC(Nc1nc(CCN)nc2ccccc12)c1cc(C)ccn1 (stereo not given)  -22%
53. CCNC(=O)COc1cc(CC)c2c(C)nn(-c3ccc(C)cc3)c2n1  -21.1%
54. O=C1NCC2(CCCN(Cc3ccccc3F)C2)Oc2ccccc21 (stereo not given)  -20.4%
55. COc1ccc(-c2cccc(-c3ccn(CCCN(C)C)n3)c2)nn1  -18.6%
56. CN1CCO[C@@H]2CN(S(=O)(=O)c3ccccc3)C[C@@H]2C1  -17.9%
57. N#Cc1ccccc1CN1C[C@@H]2CC[C@H]1CN(C(=O)c1cccnc1)C2  -15.6%
58. c1ccc(CN2CCc3c(COCc4ccncc4)cncc3C2)nc1  -14.6%
59. CCCc1ncc(C(=O)N2CCOc3ncccc32)s1  -13.4%
60. CC(C)NC(=O)N1CCc2onc(C(=O)NCCN(C)C)c2C1  -13.1%
61. Cc1ccc(Nc2nccc(C3CCCN(CC(=O)N(C)C)C3)n2)nc1 (stereo not given)  -3.51%
62. CN(C)C[C@H]1OC[C@@H]2CCN(S(=O)(=O)c3ccccc3)C[C@@H]21  -3.11%
63. COc1cc(CCC(=O)N2CCC(c3cc4ncccc4[nH]3)CC2)on1  -0.239%
64. Cc1cc(CN2CCc3c(CNc4ncccn4)cncc3C2)oc1C  0.619%
65. CC(C)C1=NOC2(CCN(Cc3c[nH]c4ccccc34)CC2)C1  2.84%
66. Cc1cc(NCCNS(=O)(=O)c2cn(C)nc2C)c2ccccc2n1  3.35%
67. COc1cc(Cl)c(CN2CCC(C(N)=O)C2)cc1Cl (stereo not given)  7.24%
68. Cc1ccc(S(=O)(=O)N2CC[C@H]3CO[C@H](CN(C)C)[C@H]3C2)cc1  12.4%
69. CN(C)CCCn1ccc(-c2cccc(-c3cncnc3)c2)n1  14.5%
70. c1cc(-c2cnccn2)cc(-c2ccn(CCCN3CCCCC3)n2)c1  21.9%
71. CN(C)CCNC(=O)c1nc2c(s1)CCCN2C(=O)C1CC1  25.4%
72. CN(C)C(=O)COCc1cncc2c1CCN(Cc1ccccn1)C2  25.8%
73. CN(C)c1ccc(C(=O)N2CCC(c3cc4cnccc4[nH]3)CC2)cc1  29.8%
74. Cc1ccc(CN(CCCn2ccnc2)Cc2c[nH]nc2C(C)(C)C)s1  33.5%
75. CN1CCO[C@@H]2CN(S(=O)(=O)c3ccccc3)CC[C@@H]2C1  33.8%
76. Cc1ccccc1N1CCN(c2nc(N(C)C)nc3c2CCNC3)CC1  39.1%
77. CCN1CCO[C@@H]2CN(S(=O)(=O)c3cccs3)CC[C@@H]2C1  40.2%
78. c1cc(-c2cnccn2)cc(-c2ccn(CCN3CCCCC3)n2)c1  43.8%
79. CCc1ccccc1OCCN1C[C@@H](NS(C)(=O)=O)[C@H](C(C)C)C1  45.2%
80. CC(C)[C@@H]1CN(CCOc2ccc(Cl)cc2)C[C@H]1NS(C)(=O)=O  45.9%
81. Cc1ccc2nc(C)cc(NCCNS(=O)(=O)c3cn(C)nc3C)c2c1  47.8%
82. CN1CCO[C@@H]2CN(S(=O)(=O)c3ccccc3F)CC[C@@H]2C1  50.3%
83. CN(C)C[C@H]1OC[C@@H]2CCN(S(=O)(=O)c3ccc(F)cc3)C[C@@H]21  50.5%
84. CCn1ccnc1CN1CCN(C(C)C(=O)NC2CCCC2)CC1 (stereo not given)  51%
85. O=C1NCC2(CCCN(CCc3ccccc3)C2)Oc2ccccc21 (stereo not given)  51.7%
86. CC(C)N1CCO[C@@H]2CN(S(=O)(=O)c3cccs3)CC[C@@H]2C1  52.1%
87. COCCN1C[C@@H]2CN(C(=O)CC3CC3)C[C@@H]2C1=O  53.5%
88. CC(C)[C@@H]1CN(CCCOc2ccc(F)cc2)C[C@H]1NS(C)(=O)=O  53.7%
89. CN(C)c1ccc(C(=O)N2CCC(c3cc4ncccc4[nH]3)CC2)cc1  55.6%
90. Cc1cc2n(n1)CCN(c1nc(N(C)C)nc3c1CCNC3)C2  57.8%
91. c1ccc(CN2CCc3c(COCC4CC4)cncc3C2)nc1  59.3%
92. COc1ccc(S(=O)(=O)N2C[C@@H]3CN(C)CCO[C@@H]3C2)cc1  60.2%
93. CN(C)CCCn1ccc(-c2cccc(-c3ccccn3)c2)n1  61%
94. CCn1ccnc1CN1CCN(CC(=O)NC(C2CC2)C2CC2)CC1  61.4%
95. CN1CCO[C@@H]2CN(S(=O)(=O)c3ccc(F)cc3)CC[C@@H]2C1  62.7%
96. Cc1ccc2nc(C)cc(NCCNS(=O)(=O)c3cccnc3)c2c1  62.9%
97. CCC(Nc1nc(CCN)nc2ccccc12)c1cccs1 (stereo not given)  63.5%
98. COc1ccc(CN2CCC(C(N)=O)CC2)cc1SC(F)(F)F  63.5%
99. NC(=O)Cn1cc(NC(=O)N2CCN(c3ccccc3)CC2)cn1  63.7%
100. c1cc(-c2cnccn2)cc(-c2ccn(CCN3CCCC3)n2)c1  69.1%
